Compound activity (PubChem BioAssay)
Most compounds without a hit are left out; they make up all but 6.9% or so of the library.
VDR inh – blocks the human vitamin D receptor | VDR-SRC2-3 peptide fluorescence polarization, 2 h | actives 0.93% (n = 400,000) | Potency, µM, for inactives: max response, negative = inhibition, actives largely listed as inhibitors | P11473 | AID 504847; also: % is scaled to controls: 0 for no effect and ±100 for the full control effect
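After 23 nl compound addition and a short centrifugation, plates sat for 2 hours at ambient temperature; polarization of fluorescence then indicated loss of VDR binding to peptide SRC2-3.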
JMJD2A Tudor inh – blocks the human JMJD2A Tudor domain. O75164. AlphaScreen JMJD2A-Tudor / H3K4me3 peptide binding. Potency, µM (doses to about 114 µM), without a hit: at the highest dose activity change, negative = inhibition, most hits filed as inhibitors. actives 4.4% (n = 390,000). AID 504339; also: % is scaled to controls: 0 for no effect and ±100 for the full control effect; nearly all actives have a fitted effect of over 50% in size
PLK1 PBD inh – blocks phosphopeptide binding to human PLK1 polo-box domain; P53350; Plk1 PBD binding of FITC phosphopeptide, fluorescence polarization; Potency, µM, without a hit: max response, negative = inhibition, usual class: inhibitors; actives 2.8% (n = 360,000); also: series mostly up to about 57 µM; % is scaled to controls: 0 for no effect and ±100 for the full control effect; nearly all actives have a fitted effect of over 65% in size
L3MBTL1 block – inhibitors of human L3MBTL1. actives 0.66% (n = 230,000). AlphaScreen L3MBTL1–H3K9me1 peptide binding. Potency, µM (titrated, usually from 57.1 µM), inactives show at the highest dose activity, negative = inhibition, most hits filed as inhibitors. Q9Y468. AID 485360; also: % is scaled to controls: 0 for no effect and ±100 for the full control effect; nearly all actives have a fitted effect of over 60% in size
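Displacement of a biotinylated histone H3(1-15) peptide monomethylated at Lys9 (75 nM) from L3MBTL1 (50 nM) was measured by AlphaScreen after a 30 min room-temperature compound incubation; cefsulodin titration served as intraplate control.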
BAZ2B block – inhibitors of human BAZ2B bromodomain; Q9UIF8; AlphaScreen BAZ2B-H3K14Ac peptide displacement; Potency, µM (titrated, usually from 114 µM), without a hit: at the highest dose activity change, negative = inhibition, hits mostly inhibitors; actives 4.4% (n = 360,000); also: % is scaled to controls: 0 for no effect and ±100 for the full control effect; nearly all actives have a fitted effect of over 60% in size
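AlphaScreen luminescence quantifies BAZ2B engagement of H3K14Ac peptide; the protein and biotinylated peptide are both at 50 nM final, buffer PBS pH 7.4 with 0.01% Tween-20, all steps at room temperature.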
HP1b chromo inh – blocks HP1-beta chromodomain binding to methylated histone tails; P83916; AlphaScreen HP1-beta / biotin-H3K9me3 peptide binding; Potency, µM (titrated, usually from 114 µM), for the others: at the highest dose activity change, negative = inhibition, hits mostly inhibitors; actives 0.56% (n = 390,000); also: nearly all actives have a fitted effect of over 70% in size
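AlphaScreen: HP1-beta (50 nM) preformed 30 min with biotin-H3(1-18)K9me3 peptide (50 nM) in PBS pH 7.4, 0.01% Tween-20. Compound added for 30 min at RT, then streptavidin donor/nickel chelate acceptor beads (10 ug/mL) for 30 min.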
Starred values were filed as active, the others as inactive; ? = inconclusive; / = not tested or not shown; [ ] = dose if it differs, or a comment. Calls follow the shape of the dose curve; as a rule, active = well fitted curve in the direction sought with a large enough effect; inconclusive = small, poorly fitted or top-dose-only effect, or another doubt; inactive = no such curve, though single readings can be large; an effect the other way counts as inactive or inconclusive. Potency is read from the fitted curve at half-maximal effect.

SMILES | VDR inh | JMJD2A Tudor inh | PLK1 PBD inh | L3MBTL1 block | BAZ2B block | HP1b chromo inh
S=c1[nH]nc(C2CCCCC2)n1/N=C/c1ccccc1Br | -28.7% | 17.8µM* | 11.9µM* | / | -38.6% | ?
COc1ccc(-c2oc(NC(=O)CCl)c(C#N)c2-c2ccc(OC)cc2)cc1 | -19.4% | ? | -23.2% | / | 50.1µM* | -17.9%
COc1ccc2c(c1)CCC1[C@@H]2CCC2(C)[C@@H](NCCCCCCN3C(=O)C=CC3=O)CC[C@@H]12 (stereo partly drawn) | 0.0% | / | / | / | / | /
COCCNC(=S)N(C)[C@H]1C[C@H]2c3cc(-c4ccccc4)ccc3CCN2C(=O)[C@H]1[C@H](C)O | / | / | -15.8% | / | / | /
CCC(=O)N1CCc2cc(S(=O)(=O)CCC(=O)Nc3cc(Cl)ccc3OC)ccc21 | -25.5% | 14.1µM* | / | / | / | 8.0%
COc1ccccc1-c1cc(NC(=O)COc2ccccc2Cl)n(-c2ccccc2)n1 | 6.2% | -14.6% | / | / | 4.5% | 24.3%[57 µM]
CCc1ccccc1NC(=O)Cn1nc2c3cc(F)ccc3n(Cc3cccc(C)c3)cc-2c1=O | 8.1% | -5.9% | / | / | -11.2% | 13.7%
Cc1nc(COC(=O)c2cc(O)c3ccccc3c2O)cs1 | ? | -8.1%[11.4 µM] | 21.2µM* | -9.5% | / | ?
COC(=O)c1cccc(NC(=O)/C=C/c2cccc([N+](=O)[O-])c2)c1 | 3.3% | -4.4% | -5.6% | -4.1% | -11.1% | -0.2%
COc1ccc(NC(=O)c2cnc(N3CCCCC3)c3ccccc23)cc1Cl | 11.8% | 8.4% | / | / | 3.5% | 37.7%[57 µM]
CC(Oc1cc(F)ccc1[N+](=O)[O-])C(=O)N(C)CC(=O)Nc1ccccc1C(F)(F)F (stereo not drawn) | -22.7% | 0.0% | -8.7% | / | -1.8% | -7.1%
C#CCn1c(=O)c2c(nc(/C=C/c3cccc(OC)c3)n2C)n(CCCO)c1=O | 6.7% | / | / | / | / | /
COc1cccc(-n2ccnc2SCC(=O)Nc2cc(C)on2)c1 | -11.4% | -27.1% | -12.6% | -9.2% | -29.1% | 0.8%
Cc1n[nH]c(=S)n(NC(=O)/C=C/C(=O)Nn2c(=S)[nH]nc(C)c2=O)c1=O | -15.7% | 12.6µM* | -22.1% | ? | 25.1µM* | ?
Cc1cc2ccccn2c1C(=O)c1ccccc1Br | -0.6% | -13.3% | -8.3% | / | -17.9% | 17.2%
COC(=O)N[C@@H](c1cccc(F)c1)[C@@H](C)[N+](=O)[O-] | 4.8% | / | / | / | / | /
CCOC(=O)CCNC(C(=O)OCC)c1ccccc1 (stereo not drawn) | -11.8% | 35.5µM* | -5.7% | / | ? | ?
Cc1ccc(C)c(S(=O)(=O)NCC(c2ccco2)S(=O)(=O)c2ccc(F)cc2)c1 (stereo not drawn) | -4.4% | -23.7% | / | / | 7.2% | 76.4%
NC(=O)CC(NC(=O)Cc1ccc(Br)cc1)c1ccc(NCCN2CCCCC2)c([N+](=O)[O-])c1 (stereo not drawn) | -6.0% | -5.0% | -2.3% | -7.4% | 50.1µM* | 21.2%
COc1ccc(Nc2cc(C(=O)NCCCN3CCN(c4ccc(OC)cc4)CC3)c3ccccc3n2)cc1 | 14.4% | 22.4µM* | / | / | 14.1µM* | ?
CCOC(=O)N1CCN(c2ccc([N+](=O)[O-])cc2)CC1 | -17.9% | -6.1% | -2.5% | -0.9% | -5.7% | 7.9%
COc1cc(OC)cc(-c2nc3ccccc3c(=O)n2OC(=O)c2ccc(Br)cc2)c1 | -12.2% | 20µM* | -22.1% | 4.1% | ? | 7.8%
CN(C)c1ccc(-c2nc3ccccn3c2/N=C/c2ccc(Br)cc2)cc1 | -21.7% | 44.7µM* | 0.5% | ? | 11.2µM* | ?
CCN1CCCc2cc(CN(CCN3CCOCC3)C(=S)Nc3cccc(OC)c3)ccc21 | -7.0% | 50.1µM* | -5.5% | / | 14.1µM* | ?
COc1ccc2c(c1)c[n+](C)c1c3cc(OC)c(OC)cc3ccc21 | / | / | 11.9µM* | / | / | /
Cc1oc2c(c1C(=O)Nc1ccc(Cl)cc1F)C1=NCCN1C=N2 | 11.1% | -24.3% | / | / | -8.0% | 80.4%
CN(C)c1ccc(/C=C(\Cl)c2nc3ccccc3s2)cc1 | -20.8% | -32.9% | -2.9% | 10µM* | 44.7µM* | 7.0%
